PD-1 reversal – activators reversing PD-1 mediated T-cell inhibition, primary screen, luminescence, primary human CD4 T cells, PD-L1 beads; CellTiter-Glo 96 h; activation, % (no concentration beside the values); 29,000 tested, under 10 active; AID 2316, 2010; call rule not given here;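 further: 0% = median vehicle wells and 100% = positive control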
MITF inhib – inhibitors of MITF, primary screen, MITF inhibitor project, cell-based, luminescence; TRPM1 promoter luciferase, 24 h; inhibition, % (no concentration beside the values); 37,000 compounds, 0.28% hits; AID 2240, 2010; in the data active means inhibition above about 85%; inconclusive means no clear call, values can overlap the other calls; inactive means below about 68%;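 further: human melanocyte line stably carrying TRPM1 promoter luciferase reporter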
Shh pathway inh – Hedgehog pathway signaling inhibitors, primary screen, luminescence, Shh-LIGHT2 cells, Gli-luciferase. Shh-LIGHT2 Gli-luciferase reporter, 30 h. inhibition, % (test concentration not listed). 22,000 compounds, 2.1% hits. AID 2313, 2010;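 active means mean inhibition across valid replicates above about 65%, limit read from the data; inconclusive means mean under the limit, yet half or more replicates past it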;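 further: pathway switched on by Shh-conditioned medium diluted 1 in 25 in low serum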
NOMO-1 viab – NOMO-1 AML cell viability reduction, primary screen, STK33 inhibitor project, CellTiter-Glo luminescence; NOMO-1 AML viability, 72 h; inhibition, % (test concentration not listed); 37,000 compounds, 7.5% hits; AID 2330, 2010; in the data active means inhibition above about 80%; inconclusive means no clear call, values can overlap the other calls
Active calls of the source: *; ? = inconclusive; . = not tested or not shown. In the library only some 8.1% were active in any assay of this set; here they are far more common.

SMILES | PD-1 reversal | MITF inhib | Shh pathway inh | NOMO-1 viab
CCc1ccc(C(=O)Oc2ccc(C#N)cc2)cc1 | 0.9 | -5.0 | . | 69.3
C[C@@H]1CN([C@H](C)CO)C(=O)c2cc(NC(=O)Nc3ccc(F)cc3)ccc2O[C@H]1CN(C)Cc1ccc(Oc2ccccc2)cc1 | -2.5 | -1.2 | . | 70.9
C[C@@H]1CN([C@H](C)CO)C(=O)c2cccc(NC(=O)c3nc4ccccc4s3)c2O[C@H]1CN(C)S(=O)(=O)c1ccccc1 | . | 9.1 | ? | 46.6
O=C(Cn1ncc2ccccc2c1=O)Nc1cccc([N+](=O)[O-])c1 | 3.4 | 9.6 | . | -7.2
COc1ccc(C(=O)CSc2nc(C)[nH]c2[N+](=O)[O-])cc1Br | -2.3 | 10.2 | . | 12.7
COc1cc(CSc2nnnn2-c2ccc(C)cc2C)cc(OC)c1OC | 1.8 | 39.5 | ? | 46.3
COc1cc2ccc(=O)oc2cc1OCC=C(C)C | . | . | 14.6 | .
O=C(CSc1nc2ccc([N+](=O)[O-])cc2[nH]1)Nc1cc(C(F)(F)F)cc(C(F)(F)F)c1 | -11.7 | 86.7* | . | 129.8*
COc1ccc(OC)c(C(=O)c2coc3ccc(O)cc23)c1 | 0.3 | -4.8 | 19.9 | 135.9*
C[C@@H]1CN([C@H](C)CO)C(=O)Cc2cc(NC(=O)Nc3ccc(F)cc3)ccc2O[C@H]1CN(C)Cc1ccc(C(F)(F)F)cc1 | . | 23.0 | -17.6 | 116.0*
O=C(O)CC(Cc1ccc(Cl)cc1)C(=O)Nc1ccccc1I (centres undefined) | 3.3 | -16.2 | . | 13.2
CC1(C)CC[C@]2(C(=O)O[C@@H]3O[C@H](CO)[C@@H](O)[C@H](O)[C@H]3O)CC[C@]3(C)C(=CCC4[C@@]5(C)C[C@@H](O)[C@H](O)[C@](C)(CO)C5CC[C@]43C)C2[C@@H]1O (some centres undefined) | -1.4 | 12.5 | -4.9 | 119.8*
O=C(CC(Sc1ccc(Br)cc1)C(=O)O)c1ccc(Cl)cc1 (centres undefined) | -6.8 | 6.1 | 53.0 | 115.4*
COc1cccc2c1C(=O)c1ccc3c(c1C2=O)C(=O)CC(C)(O)C3 (centres undefined) | -0.3 | -13.6 | -59.1 | 92.7*
C[C@@H]1CN([C@H](C)CO)C(=O)Cc2cc(NS(=O)(=O)c3ccccc3)ccc2O[C@@H]1CN(C)Cc1ccc(C(=O)Nc2ccccc2N)cc1 | -1.0 | 3.2 | . | 116.2*
COC(=O)COc1cccc(NC(=O)c2ccccc2F)c1 | -0.6 | -5.5 | . | 121.5*
CC(C)NC(=O)Nc1ccc2c(c1)C(=O)N([C@@H](C)CO)C[C@@H](C)[C@@H](CN(C)Cc1ccc3c(c1)OCO3)O2 | 1.2 | -11.3 | . | -2.6
CN(CC(=O)Nc1ccc(Oc2ccccc2)cc1)S(=O)(=O)c1ccc2ccccc2c1 | . | 13.5 | . | -1.4
CCc1ccc(/C(C#N)=C/C=C/c2ccccc2)cc1 | -0.8 | -6.8 | -147.7 | 115.1*
COc1ccc(NC(=O)Nc2ccc3c(c2)C(=O)N([C@H](C)CO)C[C@@H](C)[C@@H](CN(C)Cc2ccc4c(c2)OCO4)O3)cc1 | 1.9 | 0.9 | . | 9.4
CC1CCC2(C)C(CC(O)C(O)C2(O)CO)C1(C)CCc1ccoc1 (centres undefined) | 1.4 | -14.1 | -3.5 | 17.0
C[C@H](CO)N1C[C@H](C)[C@H](CN(C)S(=O)(=O)c2ccccc2)Oc2ccc(NC(=O)Nc3ccc(F)cc3)cc2CC1=O | 0.7 | 9.4 | -4.9 | 94.8*
CSc1cccc(NC(=O)C(C)N(c2ccc(C)c(C)c2)S(C)(=O)=O)c1 (centres undefined) | -0.3 | 11.2 | . | 20.7
C[C@@H]1CN([C@H](C)CO)C(=O)c2cc(NC(=O)Nc3ccc4c(c3)OCO4)ccc2O[C@@H]1CN(C)Cc1ccc(Oc2ccccc2)cc1 | 0.1 | 9.1 | 92.2* | 66.5
O=C(CCCN1C(=O)c2ccccc2C1=O)Nc1ccc(Nc2ccccc2)cc1 | -8.7 | -42.9 | . | 102.4*
C[C@@H]1CN([C@@H](C)CO)C(=O)c2cc(NC(=O)Nc3ccc(C(F)(F)F)cc3)ccc2O[C@@H]1CN(C)C(=O)NC1CCCCC1 | -4.3 | 47.5 | 25.5 | 107.4*
CCOc1cccc(-c2nnc(SCC(=O)Nc3c(C)cccc3C)n2C)c1 | 0.4 | -3.2 | . | -10.4
C[C@@H]1CN([C@H](C)CO)C(=O)c2cccc(NC(=O)Nc3ccccc3)c2O[C@H]1CN(C)Cc1ccc(C(=O)Nc2ccccc2N)cc1 | -3.5 | 9.4 | . | 138.8*
C[C@H](CO)N1C[C@H](C)[C@H](CN(C)Cc2ccc(C(=O)Nc3ccccc3N)cc2)Oc2c(NC(=O)c3ccncc3)cccc2C1=O | -2.8 | -10.2 | . | 51.3
